# Activity calls are given as the source filed them.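 Rule for the calls, unless noted: active = potentiation averaged over duplicate wells exceeding buffer-only control mean by more than 3 SD; inactive = the rest.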
# Experiments:
# [1] = nonspecific flux increase, KCNQ1-free cells – parental CHO cells, counter-screen for KCNQ1 potentiator project (AID 493006;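 active = duplicate-averaged activation above buffer control mean plus 5 SD of those controls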;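 for activation: fluorescence ratio of max minus min over baseline after K+ and Tl+ depolarization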); details: parental CHO-K1 cells, FluxOR thallium flux, at 10 µM; stronger effect = higher value
# [2] = biological target: Potassium voltage-gated channel subfamily KQT member 1 (Homo sapiens) (UniProt P51787); assay: enhancement of KCNQ1 channel thallium flux – FluxOR thallium flux, CHO cells, duplicates, confirmation (AID 493007); details: KCNQ1 cell line, FluxOR thallium flux fluorescence, at 10 µM; stronger effect = higher value, % of reference activator effect, buffer zero;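 for outcome: cells depolarized by a potassium plus thallium sulfate stimulus after compound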;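 for potentiation: 0% = buffer-only wells and 100% = R-L3 activator control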
# Sequence of Potassium voltage-gated channel subfamily KQT member 1 (Homo sapiens) (P51787 whole entry, looked up): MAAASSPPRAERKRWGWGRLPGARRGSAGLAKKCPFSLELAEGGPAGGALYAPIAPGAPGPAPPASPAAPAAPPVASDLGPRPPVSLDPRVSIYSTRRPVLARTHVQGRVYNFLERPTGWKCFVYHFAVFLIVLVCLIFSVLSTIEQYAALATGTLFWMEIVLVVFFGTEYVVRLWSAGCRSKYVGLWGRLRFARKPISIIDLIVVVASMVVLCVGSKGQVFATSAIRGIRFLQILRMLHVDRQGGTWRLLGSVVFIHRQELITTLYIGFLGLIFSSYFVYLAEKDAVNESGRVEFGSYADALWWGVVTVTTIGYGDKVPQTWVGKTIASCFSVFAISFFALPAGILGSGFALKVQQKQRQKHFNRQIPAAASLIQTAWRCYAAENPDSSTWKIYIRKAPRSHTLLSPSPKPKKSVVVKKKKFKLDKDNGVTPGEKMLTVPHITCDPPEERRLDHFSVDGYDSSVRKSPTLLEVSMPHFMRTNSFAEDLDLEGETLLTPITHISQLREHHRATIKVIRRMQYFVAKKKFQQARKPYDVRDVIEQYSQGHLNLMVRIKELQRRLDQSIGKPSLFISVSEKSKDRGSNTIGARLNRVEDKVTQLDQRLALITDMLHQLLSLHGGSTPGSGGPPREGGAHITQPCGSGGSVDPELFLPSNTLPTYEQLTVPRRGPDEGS
# [3] = biological target: Potassium voltage-gated channel subfamily KQT member 2 (Rattus norvegicus) (UniProt O88943); assay: KCNQ2 thallium flux enhancement – KCNQ2-CHO-K1 cells, selectivity assay for KCNQ1 potentiator project (AID 493009;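 active = mean duplicate potentiation above the buffer control mean plus 5 SD of buffer wells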;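 note: assay conditions were tuned for KCNQ1 rather than KCNQ2 modulators; signal is max minus min fluorescence divided by baseline after thallium stimulus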); details: FluxOR thallium flux fluorescence, at 10 µM; stronger effect = higher value, scaled: buffer 0, activator control 100
# Sequence of Potassium voltage-gated channel subfamily KQT member 2 (Rattus norvegicus) (O88943 whole entry, looked up): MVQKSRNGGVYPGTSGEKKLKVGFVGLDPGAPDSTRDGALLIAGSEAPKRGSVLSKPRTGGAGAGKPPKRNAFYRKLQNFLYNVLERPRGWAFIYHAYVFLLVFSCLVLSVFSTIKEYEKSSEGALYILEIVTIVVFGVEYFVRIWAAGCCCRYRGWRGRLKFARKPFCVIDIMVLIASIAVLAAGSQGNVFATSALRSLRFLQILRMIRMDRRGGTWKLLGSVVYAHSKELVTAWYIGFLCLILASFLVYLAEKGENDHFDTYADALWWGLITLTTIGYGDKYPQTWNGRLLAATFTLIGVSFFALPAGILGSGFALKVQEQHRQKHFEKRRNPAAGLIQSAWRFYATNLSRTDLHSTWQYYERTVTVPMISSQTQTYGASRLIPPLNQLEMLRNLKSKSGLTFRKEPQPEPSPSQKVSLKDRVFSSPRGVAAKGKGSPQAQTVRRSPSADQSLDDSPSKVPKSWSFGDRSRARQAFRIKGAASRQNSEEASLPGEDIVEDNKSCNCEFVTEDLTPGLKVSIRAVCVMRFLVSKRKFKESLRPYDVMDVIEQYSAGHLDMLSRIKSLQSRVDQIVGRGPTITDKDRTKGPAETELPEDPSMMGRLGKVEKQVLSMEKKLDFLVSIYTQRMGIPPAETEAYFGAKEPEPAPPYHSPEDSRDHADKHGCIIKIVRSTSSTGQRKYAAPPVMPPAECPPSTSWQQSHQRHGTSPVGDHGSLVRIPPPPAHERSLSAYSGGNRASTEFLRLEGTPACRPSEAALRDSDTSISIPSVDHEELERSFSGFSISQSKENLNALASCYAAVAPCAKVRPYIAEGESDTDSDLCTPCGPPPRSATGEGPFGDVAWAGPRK
# [4] = biological target: Potassium voltage-gated channel subfamily KQT member 1 (Homo sapiens) (UniProt P51787); assay: KCNQ1 activators by electrophysiology – IonWorks patch clamp, KCNQ1-CHO cells, orthogonal assay for KCNQ1 potentiator project, confirmation (AID 493184;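 active = current rise at least 3 SD above the untreated control mean in each of two repeat wells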); details: automated patch clamp current, at 10 µM
# [5] = biological target: Potassium voltage-gated channel subfamily E member 1 (Homo sapiens) + Potassium voltage-gated channel subfamily KQT member 1 (Homo sapiens) (UniProt P15382+P51787); assay: KCNQ1-E1 channel activation – thallium flux, CHO-K1 KCNQ1/E1 cells, selectivity assay for KCNQ1 potentiator project, confirmation (AID 493186;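 active = mean duplicate activation above the buffer control mean plus 5 SD of those controls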); details: FluxOR thallium flux, at 10 µM
# Sequence of Potassium voltage-gated channel subfamily E member 1 (Homo sapiens) + Potassium voltage-gated channel subfamily KQT member 1 (Homo sapiens) (P51787 whole entry, looked up): as the sequence (P51787 whole entry, looked up) above
Compound,outcome [1],outcome [2],outcome [3],outcome [4],potentiation [3],potentiation [2],outcome [5],activation [1]
CCOP(=S)(OCC)c1ccc(N(C)C)cc1,inactive,inactive,inactive,inactive,,,,
N#CCCn1cc(C(=O)Nc2ccccc2Cl)c(-c2ccc(F)cc2)n1,inactive,inactive,,inactive,144% (active),,,
c1ccc2c(c1)Sc1ccccc1N2CC1CN2CCC1CC2 (centres undefined),inactive,inactive,inactive,inactive,,,,
Brc1ccc2c(c1)C(OC1CN3CCC1CC3)c1ccccc1CS2 (centres undefined),inactive,,inactive,inactive,,40.5% (active),,
CC(=O)OC(C)(C)/C=C/C(=O)C(C)(O)C1[C@H](O)C[C@@]2(C)C3CC=C4C(CC[C@@H](O)C4(C)C)[C@]3(CO)C(=O)C[C@]12C (some centres undefined),inactive,inactive,inactive,inactive,,,inactive,
O=C(O)c1cccc2c1NC(c1cccc([N+](=O)[O-])c1)C1CC(Sc3ccccc3[N+](=O)[O-])C(Cl)C21 (centres undefined),inactive,inactive,inactive,inactive,,,,
CN1CCN(c2cc(N3CCCC3)c([N+](=O)[O-])cc2F)CC1,inactive,inactive,inactive,inactive,,,,
COc1ccc(C(=O)OC2CC[C@@]3(C)C4CCC5[C@]6(O)CC(O)[C@@]7(O)C(CN8CC(C)CCC8[C@@]7(C)O)[C@]6(O)C[C@@]53O[C@]24O)cc1OC (some centres undefined),inactive,,,inactive,160% (active),25.5% (active),inactive,
CN1CCC(c2c[nH]c3ccccc23)C1 (centres undefined),inactive,inactive,inactive,inactive,,,,
N#Cc1c(N2CCNCC2)nc(-c2ccco2)c2c1CCCC2,inactive,inactive,inactive,inactive,,,,
Cc1nc2ccccc2c(=O)n1/N=C/c1cc(Br)cc(Br)c1O,inactive,inactive,inactive,inactive,,,,
O=c1c(C=NCCN2CCNCC2)c(O)n(C2CCCCC2)c(=O)n1C1CCCCC1,inactive,inactive,inactive,inactive,,,inactive,
CC1(C)C[C@H]2C=C(C=O)[C@]3(C=O)C[C@]3(C)[C@H]2C1,inactive,,inactive,inactive,,24% (active),inactive,
O=C1NC(=O)N(Cc2ccc(F)cc2)C(=O)/C1=C/c1cccs1,inactive,inactive,inactive,inactive,,,,
CCN(CC)C(=O)c1ccc(NC(=O)CSc2nnnn2-c2cc(OC)ccc2OC)cc1,inactive,inactive,inactive,inactive,,,,
Cc1ccccc1CC(=O)N(CCN(C)C)CC1CCCN(Cc2ccccc2F)C1 (centres undefined),inactive,inactive,,inactive,,,inactive,
O=[N+]([O-])c1cccc(C2N3CCCN23)c1 (centres undefined),inactive,inactive,inactive,inactive,,,inactive,

Compound,outcome [1],outcome [2],outcome [3],outcome [4],potentiation [3],potentiation [2],outcome [5],activation [1]
CC1=CC2/C=C(\C)CCC(O)C(O)/C=C/C(=O)C23C(=O)NC(CC(C)C)C3C1C (centres undefined),inactive,,inactive,inactive,,23% (active),inactive,
COc1ccc2c(c1)/C(=C/c1cnc[nH]1)C(=O)N2,inactive,inactive,inactive,inactive,,,inactive,
CC1(C)CSC(=NCc2ccccc2)N1,inactive,,inactive,inactive,,23% (active),inactive,
CCOC(=O)C1C(=O)NC2(C)CC1c1cc(OC)ccc1O2 (centres undefined),inactive,inactive,inactive,inactive,,,,
CCOc1cc(CNCCc2c[nH]c3ccccc23)cc(Cl)c1OCC,inactive,,inactive,inactive,,19% (active),inactive,
CNC(=O)NC(O)C(Cl)(Cl)Cl (centres undefined),inactive,inactive,inactive,inactive,,,,
Cn1cccc1/C=C1/C(=O)NC(=S)N(Cc2ccc(F)cc2)C1=O,inactive,inactive,inactive,inactive,,,inactive,
COc1ccccc1N(CC(=O)NC1CCCC1)C(=O)c1cnn(C(C)C)c1,inactive,inactive,inactive,inactive,,,,
COc1ccc(C2NCc3ccc4c(c3-n3cccc32)OCO4)cc1O (centres undefined),inactive,inactive,,inactive,,,inactive,
Cc1ccc(/C=C2/C(=O)NC(=O)N(CCc3ccc(F)cc3)C2=O)o1,inactive,inactive,inactive,inactive,,,inactive,
O=C(c1ccc(-c2ccccc2)cc1)C1CCCN(Cc2ccn[nH]2)C1 (centres undefined),inactive,inactive,inactive,inactive,,,,
C=C(C)[C@@]12OC3(c4ccccc4)O[C@@H]1C1[C@@H]4O[C@]4(CO)[C@@H](O)[C@]4(O)C(=O)C(C)=C[C@H]4[C@@]1(O3)[C@H](C)[C@H]2OC(=O)/C=C/C=C/c1ccccc1 (some centres undefined),inactive,inactive,inactive,inactive,,,,
O=[N+]([O-])c1ccc(N2CCOCC2)c2ccncc12,inactive,inactive,inactive,inactive,,,inactive,
CC(=NCc1ccc(F)cc1)c1c(O)n(C)c(=O)n(C)c1=O,,,inactive,inactive,,91.5% (active),,144% (active)
CN1CC(C(=O)c2ccccc2)C(c2ccccc2)C1 (centres undefined),inactive,inactive,inactive,inactive,,,,
Cc1ccccc1-n1c(O)c(/C=N/N2CCOCC2)c(=O)[nH]c1=S,inactive,inactive,inactive,inactive,,,,
